Measurements as given in PubChem BioAssay (Tox21).
Values joined by “and” are separate entries in the source; they are usually repeats but may differ in a detail not shown here. Identical values can stand only once. Inconclusive results are not listed. Entries that show only a call come without a potency. The source holds several records for some structures; these can differ, active in one and inactive in another. Active and inactive are the calls of the source. Calls come from the whole dose curve; as a rule, active = well fitted cell-killing curve with a large enough effect in the repeat runs; inconclusive = weak or mixed curves, or effect the other way; inactive = no such curve, though single readings can be large or run the other way.

Assay: Caspase-3/7 induction in CHO-K1 cells by small molecules, qHTS cell viability counter screen (AID 1346979); note: nearly all actives have a fitted effect of over 35% in size
Details: CellTiter-Fluor fluorescence, 17 h; series mostly up to 92.4 µM
Excerpt: National Center for Advancing Translational Sciences [NCATS]
NIH Chemical Genomics Center [NCGC]
U.S. Environmental Protection Agency [EPA]
National Institutes of Environmental Health Sciences [NIEHS]
National Toxicology Program [NTP]
U.S. Food and Drug Administration [FDA]
Apoptosis is a process of programmed cell death and plays a central role in the development of multicellular organisms. It is a highly regulated process and induces cell death by activating caspases, which are the members of cysteine aspartic acid-specific protease (caspase) family. Caspases involved in apoptosis are classified by their mechanism of action as initiator caspases (caspase-2, -8, -9 and -10) and executioner caspases (caspase-3, -6, and -7). Inhibition of apoptosis results in number of cancers, autoimmune diseases, inflammatory diseases and viral infection. To identify small molecule compounds that induce apoptosis, a homogeneous, luminescent Caspase-Glo 3/7 assay was used. Wild type CHO-K1 cells were used to screen Tox21 libraries for identifying caspase-3/7 activity inducers. Also cytotoxicity of the compounds was tested in parallel by measuring the cell viability using CellTiter-Fluor assay system in the same wells.
Tox21 Assay Protocol Summary:
CHO-K1 cells were dispensed at 1,500 per well in 5uL of culture medium into white solid bottom 1536-well plates (Corning Life Sciences, Corning, NY) using a Multidrop Combi (Thermo Scientific, Waltham, MA) dispenser. The assay plates were incubated at 37 C and 5% CO2 for 5hr, and then 23nL of compounds dissolved in DMSO and positive control were transferred using a Pintool station (Wako, San Diego, CA). The assay plates were incubated at 37C and 5% CO2 for 17hr. For cytotoxicity read, after 16hr incubation at 37C, 1uL CellTiter-Fluor reagent (Promega Corporation, Madison, WI) was added to each well of the assay plates using Flying Reagent Dispenser (FRD, Aurora Discovery, San Diego, CA). After 1hr incubation at 37C and 5% CO2, the fluorescence signal was quantified using a ViewLux plate reader (PerkinElmer, Shelton, CT).
Potency is the fitted concentration of half-maximal effect.

Compound | Potency
OCCCCO | inactive
O=C(O)CCCc1ccc(N(CCCl)CCCl)cc1 | 34.5 µM (active) and 21.7 µM (active) and 21.1 µM (active)
CSc1nnc(C(C)(C)C)c(=O)n1N | inactive
CNC(=O)O/N=C(\SC)C(=O)N(C)C | inactive
O=C/C=C/c1ccccc1 | inactive
Nc1cccc(Cl)c1 | inactive
C/C=C/c1ccc2c(c1)OCO2 | inactive
CNC(=O)Oc1cccc2ccccc12 | inactive
O=[N+]([O-])c1ccc(Cl)c(Cl)c1 | inactive
CCOP(=S)(OCC)Oc1ccc([N+](=O)[O-])cc1 | inactive
NNc1ccccc1 | inactive
COc1nc(NC(C)C)nc(NC(C)C)n1 | inactive
C=C(C)C(=O)OCC(CC)CCCC (stereo not given) | inactive
N#Cc1cccc(C#N)c1 | inactive
O=C(O)Cc1ccccc1 | inactive
Clc1cnc(Oc2ccc(Oc3ncc(Cl)cc3Cl)cc2)c(Cl)c1 | inactive
COP(=S)(OC)SCN1C(=O)c2ccccc2C1=O | inactive
COc1cc(-c2ccc(N)c(OC)c2)ccc1N | inactive and 58.3 µM (active)
O=C(O)c1cc(Oc2ccc(C(F)(F)F)cc2Cl)ccc1[N+](=O)[O-] | inactive
C=CC(=O)OCCCCCC(C)C | inactive

Compound | Potency
Oc1ccc(Cl)cc1 | inactive
Nc1ccc(N)cc1 | 48.8 µM (active) and 54.5 µM (active)
Cc1ccccc1N | inactive
Cl[C@H]1OCCO[C@@H]1Cl | inactive
CCOP(=S)(OCC)Oc1cc(C)nc(C(C)C)n1 | inactive
CC(=O)C1CCOC1=O (stereo not given) | inactive
Cc1cccc(N)c1 | inactive
CN1C(=O)CCS(=O)(=O)C1c1ccc(Cl)cc1 (stereo not given) | inactive
FC(F)(F)c1ccc(Cl)cc1 | inactive
Cc1ccc(O)c(C)c1 | inactive
CN(C)C(=O)Nc1cccc(C(F)(F)F)c1 | inactive
Cc1ccc(N=C=O)cc1N=C=O | inactive
CC12CC1(C)C(=O)N(c1cc(Cl)cc(Cl)c1)C2=O (stereo not given) | inactive
CCOC(=O)CC(SP(=O)(OC)OC)C(=O)OCC (stereo not given) | inactive
CCCOC(=O)c1ccccc1C(=O)OCCC | inactive
Cc1ccc(N)cc1 | inactive
C[C@H]1C(=O)O[C@@H]2CCN3CC=C(COC(=O)[C@](C)(O)[C@]1(C)O)[C@H]23 | inactive
CN(C)NC(=O)CCC(=O)O | inactive
Nc1ccc([As](=O)(O)O)cc1 | inactive
CNCC(O)c1ccc(O)cc1 (stereo not given) | inactive
